Shown are actives, neighbours in structure and some others; about 12% of the full set was active somewhere.
SARS PLP yeast: blocks SARS-CoV papain-like protease in a yeast assay | 330,000 compounds, 0.19% hits | Potency, µM (doses to about 32.9 µM), inactives show top-dose activity, positive = growth rescue, most hits filed as activators | S. cerevisiae expressing SARS-CoV PLpro, growth rescue | AID 485353; also: potency is read from the fitted curve at half-maximal effect; 0% is about no effect; nearly all actives have a fitted effect of over 55% in size
Cycloheximide cs: counter-screen for Shiga toxin inhibitors: cycloheximide protein synthesis inhibition. cell reporter, cycloheximide protein synthesis inhibition counterscreen. max response, %. 300,000 compounds, 12% hits. AID 2314; in the data active = max response mostly above about 13%, no sharp cut-off; inactive = mostly below about 14%; also: read at 38.3 µM for the half of the compounds with a filed dose; 0% is about no effect
Shiga inhibitor: Shiga toxin inhibition. 290,000 compounds, 9.2% hits. AID 2315. Vero cells, Shiga toxin protein synthesis inhibition reporter. inhibition, % at 38.7 µM; in the data active = inhibition mostly above about 28%, no sharp cut-off; inactive = mostly below about 43%; also: 0% is about no effect
NS1 inh: inhibitors of influenza NS1 protein function | Potency, µM (titrated, usually from 46.1 µM), for inactives: top-dose activity, positive = more growth | AID 2326 | 270,000 compounds, 0.4% hits; also: potency is read from the fitted curve at half-maximal effect; actives are rising curves; nearly all actives have a fitted effect of over 50% in size
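Compounds were scored for reversing the slow growth caused by influenza A NS1 in S. cerevisiae, measured by optical density at 600 nm. Assay medium contained 2% galactose at pH 6.0; NS1-free yeast of the same strain were the positive control.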
Starred values were filed as active, the others as inactive. Unless noted, calls follow the shape of the full dose curve.

For Cc1ccc(NC(=O)CSc2ccc(-c3ccccn3)nn2)cc1 the results were SARS PLP yeast inconclusive, Cycloheximide cs 27.9 and Shiga inhibitor 17.5.
For COc1ccc2c(c1)CC/C2=N\OC(=O)c1ccccc1OC the results were SARS PLP yeast -5.4%, Cycloheximide cs 37.8*, Shiga inhibitor 90.4* and NS1 inh -81.3%.
Screening Cn1c(CCNC(=O)c2ccco2)nc2cc(NC(=O)c3ccccc3)ccc21 returned SARS PLP yeast 1.0%, Cycloheximide cs 36.2*, Shiga inhibitor 80.1* and NS1 inh -6.8%.
For COc1cccc(NC(=O)C(=O)NCCCn2ccnc2)c1 the results were SARS PLP yeast 0.8%, Cycloheximide cs 33.6*, Shiga inhibitor 56.7 and NS1 inh 3.0%.
Screening O=C(NC(=S)N1CCCCCC1)c1ccccc1 returned SARS PLP yeast -3.1%, Cycloheximide cs 9.1, Shiga inhibitor -12.7 and NS1 inh -10.4%.
CC1=CC2=NC(=O)CC(C)(C(=O)N(CC(=O)NC3CCCC3)c3cc(C)cc(C)c3)N2C=C1 (stereo unspecified) was read as SARS PLP yeast -0.6%, Cycloheximide cs -2.1, Shiga inhibitor -3.1 and NS1 inh -0.7%.
N#Cc1ccc(NC(=O)COC(=O)CSc2nnc(-c3ccc(Cl)cc3)o2)cc1 was read as SARS PLP yeast -27.5%, Cycloheximide cs 0.0, Shiga inhibitor -7.2 and NS1 inh -1.9%.
`Cc1ccc(SCC(=O)Nc2cccc(C(=O)NC(C)(C)C)c2)cc1` gave SARS PLP yeast -7.7%, Cycloheximide cs 2.2, Shiga inhibitor 13.6 and NS1 inh 7.5%.
Screening Cc1ccccc1N1CCN(CC(=O)Nc2nccs2)CC1 returned SARS PLP yeast -5.1%, Cycloheximide cs -2.6, Shiga inhibitor -13.2 and NS1 inh 4.6%.
Cc1ccnc(Nc2nc(-c3c(C)nc4sccn34)cs2)c1 was read as SARS PLP yeast -18.8%, Cycloheximide cs 31.7*, Shiga inhibitor 57.3 and NS1 inh -51.8%.
For O=C(Nc1cccc(C(F)(F)F)c1)c1scc2c1OCCO2 the results were SARS PLP yeast -5.4%, Cycloheximide cs 38.5* and Shiga inhibitor 36.1.
Screening Cc1c(C)c2ccc(OCC(=O)NCCCn3ccnc3)c(C)c2oc1=O returned SARS PLP yeast 7.0%, Cycloheximide cs 5.8, Shiga inhibitor -2.4 and NS1 inh -12.0%.
O=C(Nc1nccs1)c1ccc(COc2ccc(F)cc2)o1 was read as SARS PLP yeast -1.7%, Cycloheximide cs 32.3*, Shiga inhibitor 52.0 and NS1 inh -5.1%.
Cc1csc(=O)n1CCC(=O)OCC(=O)c1ccc(Br)cc1 was read as SARS PLP yeast 6.1%.
COc1ccc2nc(SCC(=O)N3CCNC3=O)[nH]c2c1 was read as SARS PLP yeast 4.1%, Cycloheximide cs 48.3*, Shiga inhibitor 78.5* and NS1 inh -0.1%.
C/C(=N\NC(=O)C1(C)CC1(Br)Br)c1cccc(NC(=O)C2CCC2)c1 (stereo unspecified) was read as SARS PLP yeast 15.5%, Cycloheximide cs -1.1, Shiga inhibitor 7.4 and NS1 inh 9.5%.
Screening CN(C)S(=O)(=O)c1cccc(NC(=O)C2Cc3ccccc3CN2C(=O)c2ccco2)c1 (stereo unspecified) returned SARS PLP yeast 3.8%, Cycloheximide cs 21.1*, Shiga inhibitor 69.0* and NS1 inh 5.7%.
For CCOC(=O)CSc1nc2ccccc2c(=O)n1NC(=O)c1ccccc1 the results were SARS PLP yeast 1.9%, Cycloheximide cs 37.2*, Shiga inhibitor 66.4* and NS1 inh -11.0%.
For CCOC(=O)C(CC)n1cnc2c(nnn2-c2cccc(OC)c2)c1=O (stereo unspecified) the results were SARS PLP yeast 1.7%, Cycloheximide cs 17.0*, Shiga inhibitor 17.6 and NS1 inh -2.7%.
Cc1ccc(C(=O)CSc2nnc(-c3ccncc3)n2C)cc1 was read as SARS PLP yeast 1.3%, Cycloheximide cs -1.1 and Shiga inhibitor -7.7.
Screening CCCN(CC(=O)Nc1cc(Cl)ccc1Cl)C(=O)CN1C(=O)C2CCCCC2C1=O (stereo unspecified) returned SARS PLP yeast 6.3%, Cycloheximide cs -5.6, Shiga inhibitor 14.9 and NS1 inh -0.8%.
COC(=O)c1ccc(COc2cc(O)c3c(c2)OC(C)(C)CC3=O)cc1 was read as SARS PLP yeast -1.2%, Cycloheximide cs 16.7, Shiga inhibitor -3.9 and NS1 inh -47.6%.
Screening COc1ccc(CNc2ncnc3ccc(-c4c(C)noc4C)cc23)cc1 returned Cycloheximide cs 7.5 and Shiga inhibitor -1.6.
Screening Cc1cc([N+](=O)[O-])nn1CC(=O)NCc1nc2ccccc2[nH]1 returned SARS PLP yeast 6.5%, Cycloheximide cs 2.6 and Shiga inhibitor 19.0.
Screening O=C(COC(=O)C1CCN(c2ccc(C(F)(F)F)cn2)CC1)NCc1ccccc1 returned SARS PLP yeast 0.9%.
For CCOC(=O)c1sc(=S)n(-c2ccc3c(c2)OCO3)c1N the results were SARS PLP yeast -7.1%, Cycloheximide cs 29.7*, Shiga inhibitor 29.8 and NS1 inh -113.3%.
`CCOC(=O)c1ccc(NC=C2C(=O)OC3(CCCCC3)OC2=O)cc1` gave SARS PLP yeast 4.1%, Cycloheximide cs 0.5, Shiga inhibitor -28.4 and NS1 inh 3.8%.
For CC(C)(C)c1ccc(-c2noc(CCC(=O)NCc3ccco3)n2)cc1 the results were SARS PLP yeast -5.5%, Cycloheximide cs 34.2* and Shiga inhibitor 73.5.
C(=N\Nc1ccccn1)/c1ccc(N2CCOCC2)cc1 was read as SARS PLP yeast -0.9%, Cycloheximide cs 47.2*, Shiga inhibitor 71.2 and NS1 inh -3.4%.
`Cc1ccccc1NC(=O)CSCc1nc(N)nc(Nc2ccccc2C)n1` gave SARS PLP yeast 3.2%, Cycloheximide cs 16.3*, Shiga inhibitor 3.5 and NS1 inh 4.5%.
`CCC(C)/C(C)=N/NC(=O)CSc1nc2ccccc2[nH]1` (stereo unspecified) gave SARS PLP yeast -10.0%, Cycloheximide cs 16.0, Shiga inhibitor 66.6* and NS1 inh 1.5%.
COC(=O)CNC(=O)COC(=O)/C=C/c1ccc2ccccc2n1 was read as SARS PLP yeast -0.4%, Cycloheximide cs 20.2* and Shiga inhibitor 32.1*.
`CCOC(=O)N1CCN(C(=O)COc2ccc3ccccc3c2Br)CC1` gave SARS PLP yeast -8.2%, Cycloheximide cs 0.4, Shiga inhibitor -5.4 and NS1 inh -19.7%.
`C/C(=N\NC(=O)C1CC1c1ccccc1)c1cccs1` (stereo unspecified) gave SARS PLP yeast 0.5%, Cycloheximide cs -1.6, Shiga inhibitor -13.6 and NS1 inh -7.2%.
O=C(Nc1cccc(Cl)c1)Nc1nc(-c2ccccc2)cs1 was read as SARS PLP yeast -1.8%, Cycloheximide cs -0.8 and Shiga inhibitor 17.1.
`CCCC(NCC(=O)Nc1cc(S(=O)(=O)N2CCOCC2)ccc1OC)c1ccccc1` (stereo unspecified) gave SARS PLP yeast -1.7%.
For CC(C)(C)n1ncc2c(=O)n(CC(=O)NCc3ccco3)cnc21 the results were SARS PLP yeast -12.9%, Cycloheximide cs 45.9*, Shiga inhibitor 67.0* and NS1 inh -0.5%.
`O=[N+]([O-])c1ccc2c(N=Nc3ccc4ccccc4c3O)c(O)cc(S(=O)(=O)O)c2c1` gave NS1 inh -4.3%.
For COc1cccc(CC2(CO)CCCN(Cc3cc(F)ccc3-n3cccn3)C2)c1 (stereo unspecified) the results were SARS PLP yeast -1.7%, Cycloheximide cs -4.2, Shiga inhibitor -14.5 and NS1 inh 1.0%.
